Values joined by “and” are separate entries in the source; they are usually repeats but may differ in a detail not shown here. Equal values may be shown once. Inconclusive results are not listed. A call without a number means that no potency is given here. Unmarked numbers belong to inactive results. Active and inactive are the calls of the source. Calls come from the whole dose curve.
Assay: qHTS assay to identify small molecule agonists of the endoplasmic reticulum stress response signaling pathway - cell viability counter screen (AID 1159517); note: nearly all actives have a fitted effect of over 50% in size
Conditions: ESRE-bla HeLa viability, CellTiter-Glo luminescence, 5 h; series mostly up to 61 µM; activity change, negative = cytotoxicity: at the top concentration
Source text: U.S. Tox21 Program National Center for Advancing Translational Sciences [NCATS] NIH Chemical Genomics Center [NCGC] U.S. Environmental Protection Agency [EPA] National Institutes of Environmental Health Sciences [NIEHS] National Toxicology Program [NTP] U.S. Food and Drug Administration [FDA] Tox21 Assay Overview: Endoplasmic Reticulum (ER) plays an important role in cellular signaling, protein folding/maturation, stress response, lipid biosynthesis, calcium storage and release etc. Under stress conditions, proteins in ER misfold or unfold, and leading to the expression of ER stress responsive genes. ER stress has been associated with a variety of pathophysiological conditions such as cancer, inflammation, neurodegenerative diseases, diabetes, ischemic heart disease etc. To identify the compounds that induce ER stress response, an ER stress reporter cell line, CellSensor ESRE-bla HeLa (Life Technologies, Carlsbad, CA) containing a beta-lactamase reporter gene under control of the Endoplasmic reticulum Stress Response Element (ESRE) was used to screen Tox21 10K compound library. The cytotoxicity of the Tox21 compound library against the ESRE-bla HeLa cell line was tested in parallel by measuring cell viability using the CellTiter-Glo assay in the same wells.
Tox21 Assay Protocol Summary: ESRE-bla HeLa cells were dispensed at 1,500 cells/6 uL of assay medium per well into black wall/clear-bottom 1536-well plates using a Multidrop Combi (ThermoFisher Scientific, Waltham, MA) dispenser. After the assay plates were incubated at 37 C and 5% CO2 for an overnight, 23 nL of compounds dissolved in DMSO, positive controls or DMSO only was transferred to the assay plate by a Pintool station (Kalypsys, San Diego, CA). The assay plates were incubated at 37 C and 5% CO2 for 5 hr. One uL of LiveBLAzer B/G FRET substrate (Life Technologies) was added using a FRD (Flying Reagent Dispenser, Aurora Discovery, San Diego, CA) and the plates were incubated at room temperature for 2 hr. Fluorescence intensity (405 nm excitation, 460 nm and 530 nm emissions) was measured using an Envision plate reader (PerkinElmer, Shelton, CT). For cytotoxicity, 4 ul/well of CellTiter-Glo reagent was added into the assay plates using an FRD. After 30 min incubation at room temperature, the luminescence intensity was measured using a ViewLux plate reader (PerkinElmer).
Potency is the fitted concentration of half-maximal effect.

| SMILES | Potency | activity change, negative = cytotoxicity |
| --- | --- | --- |
| CC(C)c1c(C(=O)Nc2ccccc2)c(-c2ccccc2)c(-c2ccc(F)cc2)n1CC[C@@H](O)C[C@@H](O)CC(=O)O | inactive | – |
| O=C1O[C@H]([C@@H](O)CO)C(O)=C1O | inactive | – |
| CC(=O)CCC(=O)O | inactive | – |
| O=C(O)CC(O)C(=O)O (stereo not given) | inactive | – |
| CC12CCC(CC1)C(C)(C)O2 | inactive | – |
| O=C1NC(=O)C(c2ccccc2)(c2ccccc2)N1 | inactive | – |
| CCOc1ccc(NC(C)=O)cc1 | inactive | – |
| CN(C)CCOC(C)(c1ccccc1)c1ccccn1 (stereo not given) | inactive | – |
| O=S1(=O)OC(c2ccc(O)cc2)(c2ccc(O)cc2)c2ccccc21 | inactive | – |
| O=C1NS(=O)(=O)c2ccccc21 | inactive | – |
| CC1(C)S[C@@H]2[C@H](NC(=O)[C@H](N)c3ccccc3)C(=O)N2[C@H]1C(=O)O | inactive | – |
| CCCCOC(=O)c1ccc(O)cc1 | inactive | – |
| C[C@](N)(Cc1ccc(O)c(O)c1)C(=O)O | inactive | – |
| NS(=O)(=O)c1cc2c(cc1Cl)NCNS2(=O)=O | inactive | – |
| COc1ccc(OC(F)(F)F)cc1CN[C@H]1CCCN[C@H]1c1ccccc1 | – | -29.7% |
| CN1CCc2cccc3c2[C@H]1Cc1ccc(O)c(O)c1-3 | inactive | – |
| CCCC[P+](CCCC)(CCCC)CCCC | inactive | – |
| CC(=O)C(=O)O | inactive | – |
| NC(=O)c1cccnc1 | inactive | – |
| Cc1cccc(C)c1 | inactive | – |

| SMILES | Potency | activity change, negative = cytotoxicity |
| --- | --- | --- |
| CCCCC(CC)C(=O)O (stereo not given) | inactive | – |
| Cc1cc(C)nc(NS(=O)(=O)c2ccc(N)cc2)n1 | inactive | – |
| Cc1cn([C@H]2C=C[C@@H](CO)O2)c(=O)[nH]c1=O | inactive | – |
| CCCCCCCCCCCCCCCC[N+](C)(C)Cc1ccccc1 | 25.3 µM (active) and 39.6 µM (active) | – |
| CCCCNC(=O)NS(=O)(=O)c1ccc(C)cc1 | inactive | – |
| Cn1c(=O)c2c(ncn2C)n(C)c1=O | inactive | – |
| CNNCc1ccc(C(=O)NC(C)C)cc1 | inactive | – |
| CC1(C)O[C@@H]2C[C@H]3[C@@H]4CCC5=CC(=O)C=C[C@]5(C)[C@@]4(F)[C@@H](O)C[C@]3(C)[C@]2(C(=O)CO)O1 | inactive | – |
| CC(C)NCC(O)c1ccc(O)c(O)c1 (stereo not given) | inactive | – |
| CCc1nc(N)nc(N)c1-c1ccc(Cl)cc1 | inactive | – |
| CC/C(=C(\c1ccccc1)c1ccc(OCCN(C)C)cc1)c1ccccc1 | 49 µM (active) [middle of 4 runs] | – |
| CCCCC1(COC(=O)CCC(=O)O)C(=O)N(c2ccccc2)N(c2ccccc2)C1=O | inactive | – |
| C=C(C)C(=O)OCC(C)O (stereo not given) | inactive | – |
| CC(=O)CC(c1ccccc1)c1c(O)c2ccccc2oc1=O (stereo not given) | inactive | – |
| CN1[C@@H]2CC(OC(=O)[C@H](CO)c3ccccc3)C[C@H]1[C@@H]1O[C@@H]12 (stereo not given in full) | inactive | – |
| NC(=O)n1c(O)c(C(=O)c2cccs2)c2cc(Cl)ccc21 | – | 5.68% |
| CCOC(N)=O | inactive | – |
| CC(=O)Nc1c(I)c(NC(C)=O)c(I)c(C(=O)O)c1I | inactive | – |
| Cc1c(C(=O)O)c(O)cc2c1C(=O)c1c(O)c([C@@H]3O[C@H](CO)[C@@H](O)[C@H](O)[C@H]3O)c(O)c(O)c1C2=O | inactive | – |
| Cc1ncc([N+](=O)[O-])n1C | inactive | – |

Reference: PubChem BioAssay (Tox21)
